Holding throughout (experiment): glycan array binding signal (z-score within array); higher = stronger binding
Common to all, as to details: glycan notation: IUPAC condensed, linker removed

Test [1] deals with GlcNAc(b1-2)[GlcNAc(b1-4)]Man(a1-3)[GlcNAc(b1-4)][GlcNAc(b1-2)[GlcNAc(b1-6)]Man(a1-6)]Man(b1-4)GlcNAc(b1-4)[Fuc(a1-6)]GlcNAc. Put shortly: (§1)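 Glycan array binding is given as a within-array Z-score, which can be read as non-binding when negative. The arrays, 3228 of them, came from the Consortium for Functional Glycomics database and were retained only where the protein sequence was available. Z-scores were averaged across arrays of the same protein sequence at different concentrations or buffers and across linkers.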

The target in test [2] is GlcNAc(b1-3)Gal(b1-4)GlcNAc(b1-2)Man(a1-3)[GlcNAc(b1-3)Gal(b1-4)GlcNAc(b1-2)Man(a1-6)]Man(b1-4)GlcNAc(b1-4)GlcNAc. An outline of the steps:
as §1

Test [3] concerns the target GlcNAc(b1-3)Gal(b1-4)GlcNAc(b1-3)Gal(b1-4)GlcNAc(b1-2)Man(a1-3)[GlcNAc(b1-3)Gal(b1-4)GlcNAc(b1-3)Gal(b1-4)GlcNAc(b1-2)Man(a1-6)]Man(b1-4)GlcNAc(b1-4)GlcNAc. Put shortly: as §1
Test [4] has as its target GlcNAc(b1-3)Gal(b1-4)GlcNAc(b1-3)Gal(b1-4)GlcNAc(b1-3)Gal(b1-4)GlcNAc(b1-2)[GlcNAc(b1-3)Gal(b1-4)GlcNAc(b1-3)Gal(b1-4)GlcNAc(b1-3)Gal(b1-4)GlcNAc(b1-6)]Man(a1-6)[GlcNAc(b1-3)Gal(b1-4)GlcNAc(b1-3)Gal(b1-4)GlcNAc(b1-3)Gal(b1-4)GlcNAc(b1-2)Man(a1-3)]Man(b1-4)GlcNAc(b1-4)[Fuc(a1-6)]GlcNAc. Put shortly:
as §1

Test [5] deals with GlcNAc(b1-4)[GlcNAc(b1-6)]GalNAc. Put shortly:
as §1

The target in test [6] is Man(a1-3)[Man(a1-6)]Man(b1-4)GlcNAc(b1-4)GlcNAc. An outline of the steps: as §1
Test [7] concerns the target Neu5Ac(a2-3)Gal(b1-3)GalNAc(b1-4)[Neu5Ac(a2-3)]Gal(b1-4)Glc. An outline of the steps: as §1
For test [8], the target named is Neu5Ac(a2-3)Gal(b1-3)GalNAc6S. Put shortly:
as §1

For test [9], the target named is Neu5Ac(a2-3)Gal(b1-3)GlcNAc(b1-2)Man(a1-3)[Neu5Ac(a2-3)Gal(b1-3)GlcNAc(b1-2)Man(a1-6)]Man(b1-4)GlcNAc(b1-4)GlcNAc. An outline of the steps:
as §1

Test [10] has as its target Neu5Ac(a2-3)Gal(b1-3)[GlcNAc(b1-6)]GalNAc. Put shortly: as §1
The target in test [11] is Neu5Ac(a2-3)Gal(b1-4)GlcNAc(b1-2)Man. An outline of the steps:
as §1

The target of test [12] is Neu5Ac(a2-3)Gal(b1-4)GlcNAc(b1-3)Gal(b1-4)GlcNAc(b1-3)Gal(b1-4)GlcNAc(b1-2)Man(a1-3)[Neu5Ac(a2-3)Gal(b1-4)GlcNAc(b1-3)Gal(b1-4)GlcNAc(b1-3)Gal(b1-4)GlcNAc(b1-2)Man(a1-6)]GalNAc. Put shortly:
as §1

The target of test [13] is Neu5Ac(a2-3)Gal(b1-4)GlcNAc(b1-3)Gal(b1-4)GlcNAc(b1-3)GalNAc. Put shortly: as §1
Test [14] deals with Neu5Ac(a2-3)Gal(b1-4)GlcNAc(b1-3)Gal(b1-4)[Fuc(a1-3)]GlcNAc. Put shortly: as §1
In test [15] the target is Neu5Ac(a2-3)Gal(b1-4)[Fuc(a1-3)]GlcNAc(b1-2)Man. An outline of the steps: as §1
For test [16], the target named is Neu5Ac(a2-6)Gal(b1-4)GlcNAc(b1-2)Man(a1-3)[Neu5Ac(a2-3)Gal(b1-4)GlcNAc(b1-2)Man(a1-6)]Man(b1-4)GlcNAc(b1-4)GlcNAc. An outline of the steps:
as §1

Test [17] concerns the target Neu5Ac(a2-6)Gal(b1-4)GlcNAc(b1-2)Man(a1-3)[Neu5Ac(a2-6)Gal(b1-4)GlcNAc(b1-2)Man(a1-6)]Man(b1-4)GlcNAc(b1-4)GlcNAc. Put shortly: as §1
Test [18] deals with Neu5Ac(a2-6)Gal(b1-4)GlcNAc(b1-2)Man(a1-6)[GlcNAc(b1-2)Man(a1-3)]Man(b1-4)GlcNAc(b1-4)GlcNAc. Put shortly:
as §1

The target in test [19] is Neu5Ac(a2-6)Gal(b1-4)GlcNAc(b1-3)Gal(b1-4)GlcNAc(b1-2)Man(a1-3)[Neu5Ac(a2-6)Gal(b1-4)GlcNAc(b1-3)Gal(b1-4)GlcNAc(b1-2)Man(a1-6)]GalNAc. An outline of the steps:
as §1

The target in test [20] is Neu5Ac(a2-6)Gal(b1-4)GlcNAc(b1-3)Gal(b1-4)GlcNAc(b1-3)[Neu5Ac(a2-6)Gal(b1-4)GlcNAc(b1-3)Gal(b1-4)GlcNAc(b1-6)]GalNAc. An outline of the steps: as §1
The target in a further test is Neu5Ac(a2-6)GalNAc. An outline of the steps:
as §1

Test [21] addresses Neu5Ac(a2-6)GalNAc(b1-4)GlcNAc. Put shortly: as §1
Test [22] has as its target Neu5Ac(a2-8)Neu5Ac(a2-3)Gal(b1-4)Glc. Put shortly:
as §1

Test [23] concerns the target Neu5Ac(a2-8)Neu5Ac(a2-3)[GalNAc(b1-4)]Gal(b1-4)Glc. An outline of the steps: as §1

This excerpt belongs to a sample that is enriched for the strongest signals.

B1: RsaA-N-term (Caulobacter crescentus), P35828 (protein)
chain: MAYTTAQLVTAYTNANLGKAPDAATTLTLDAYATQTQTGGLSDAAALTNTLKLVNSTTAVAIQTYQFFTGVAPSAAGLDFLVDSTTNTNDLNDAYYSKFAQENRFINFSINLATGAGAGATAFAAAYTGVSYAQTVATAYDKIIGNAVATAAGVDVAAAVAFLSRQANIDYLTAFVRANTPFTAAADIDLAVKAALIGTILNAATVSGIGGYATATAAMINDLSDGALSTDNAAGVNLFTAYPSSGVSGSTLSLTTGTDTLTGTANNDTFVAGEVAGDGSGWSHPQFEKGG
Take B1: the “glycan array binding signal (z-score)” value in test [1] is 0.317; in test [2], 2.18; in [3] it was 2.59; in [4], 0.217; in test [5], -0.221; in test [6] it was 0.174. The “glycan array binding signal (z-score)” value in test [7] is -1.29; in test [8] it was 0.427; in test [9], 7.19; in [10], -1.21; in test [11], 2.51; in [12], -0.725. For the same molecule, the “glycan array binding signal (z-score)” value in test [13] was -1.2; in test [14] it was -0.112; in test [15], 0.103; in [16], 2.79; in [17], 0.398; in test [18] it was 0.365. The “glycan array binding signal (z-score)” value in test [19] is -1.33; in [20] it was -0.68; with Neu5Ac(a2-6)GalNAc, 2.17; in test [21], -0.593; in test [22], -0.815; in [23], -0.001.

Source of the values: the supplement of paper PMC8728848.
